Laboratory results taken from PubChem BioAssay AID2405 (Southern Research Specialized Biocontainment Screening …, 2010).
Calls of active or inactive are those of the source. How the calls were made is not given here.

assay: RSV cytopathic effect inhibition in HEp-2 – cell-based, probe candidates (AID 2405); details: HEp-2 cells, stronger effect = higher value; at 100 µM unless noted

Maximum inhibition, inactive:
O=C(CSc1nc2ccc(F)cc2c(=O)n1-c1ccccc1)Nc1ccc2c(c1)CCC2 14.7%
COc1cccc2c(=O)n(-c3ccccc3)c(SCC(=O)Nc3ccc4c(c3)CCC4)nc12 21.8%
CC1CCCN(CCCNC(=O)c2cc3c(s2)-c2ccccc2OC3)C1 (stereo not drawn) 3.5% [at 25 µM]
CCOC(=O)C1(Cc2ccccc2C(F)(F)F)CCN(C2CCN(C(C)C)CC2)CC1 0.09% [at 0.2 µM]
Cc1cccc2c(=O)n3c(nc12)CCC3 1.55% [at 0.2 µM]
COc1ccc(-c2csc(N(Cc3ccccc3)C(=O)c3ccccc3Cl)n2)cc1 10.1% [at 25 µM]
O=c1c2cc(Cl)cc(Cl)c2nc2n1CCC2 5.87%
O=[N+]([O-])c1ccc2c(c1)C(O)N1CCCC1=N2 (stereo not drawn) 2.6% [at 12.5 µM]
Cc1cccc2c(=O)n(-c3ccccc3)c(SCC(=O)Nc3ccc4c(c3)CCC4)nc12 5.23% [at 12.5 µM]
COc1ccc(-c2csc(NC(=O)c3ccccc3F)n2)cc1 1.37%
CCCN(C(=O)c1ccccc1Cl)c1nc(-c2ccc(OC)cc2)cs1 14.1% [at 50 µM]
O=C(Nc1nc(-c2ccccc2)cs1)c1ccccc1Cl 45.7% [at 12.5 µM]
O=C(CSc1nc2ccccc2c(=O)n1-c1ccc(Cl)c(Cl)c1)Nc1ccc2c(c1)CCC2 5.37%
OC1c2c(F)cccc2N=C2CCCCCN21 (stereo not drawn) 1.87% [at 12.5 µM]
O=C(CSc1nc2ccccc2c(=O)n1-c1ccc(F)cc1F)Nc1ccc2c(c1)CCC2 5.7% [at 25 µM]
COc1ccc(NC(=O)CSc2nc3ccccc3c(=O)n2-c2ccc(F)cc2)cc1 18.6%
COc1ccc(-c2csc(N(C)C(=O)c3ccccc3Cl)n2)cc1 2.66% [at 12.5 µM]
COc1cccc(NC(=O)CSc2nc3ccccc3c(=O)n2-c2ccc(F)cc2)c1 48.3%
COc1ccc(Cn2nc(C)cc2OC(=O)c2c(F)cccc2F)cc1 1.12% [at 0.39 µM]
COc1ccc(-c2csc(N(CCCN(C)C)C(=O)c3ccccc3C)n2)cc1 0.96% [at 0.2 µM]
O=C(CSc1nc2ccccc2c(=O)n1-c1ccc(F)c(Cl)c1)Nc1ccc2c(c1)CCC2 6.32%
O=C(CSc1nc2ccccc2c(=O)n1-c1ccc(F)cc1F)Nc1ccc(N2CCOCC2)cc1 1.49%
COc1ccc(-c2csc(N(CCCBr)C(=O)c3ccccc3Cl)n2)cc1 3.83% [at 50 µM]
CCN(CC)CCCNC(=S)N1CCN(c2nc(-c3ccccc3)cs2)CC1 1.02% [at 0.2 µM]
O=C(CSc1nc2ccccc2c(=O)n1-c1ccccc1)Nc1ccc2c(c1)CCC2 18.8% [at 12.5 µM]
CCOC(=O)C1(Cc2ccccc2C(F)(F)F)CCN(C2CCN(C(C)=O)CC2)CC1 1.32% [at 6.25 µM]
O=c1c2cccc(Cl)c2nc2n1CCC2 1.74% [at 50 µM]
c1ccc2c(c1)CN1CCCC1=N2 1.32% [at 6.25 µM]
